# Reference: PubChem BioAssay AID1159580 (chemical genetic matrix, 2015)
# The whole screen tested about 5,500 compounds, of which about 2,000 (36%) were called active. Inconclusive results (about 18%) are left out. This is one part of the list. Unmarked numbers belong to inactive results. Cut-off read from the data, not from the text of the source: active = normalized growth mostly below about 0.91 (no sharp cut-off); inconclusive = no clear call, values can overlap the other calls; inactive = mostly above about 0.92.
# Test: chemical genetic growth profiling, strain panel (AID 1159580);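 note: tested at 20 µM; growth read once vehicle control cultures reached saturation at 30 °C; 1 = growth at the plate median or of vehicle wells; lower values mean less growth of the strain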
# Conditions: S. cerevisiae deletion strains, growth OD
# [1] = locus YAL013W, strain DEP1, stronger effect = lower value
# [2] = locus YDR150W, strain NUM1, stronger effect = lower value
# [3] = locus YJR075W, strain HOC1, stronger effect = lower value
# [4] = locus YAR019C, strain CDC15, stronger effect = lower value
# [5] = locus YBL105C, strain PKC1, stronger effect = lower value
# [6] = locus YBR135W, strain CKS1, stronger effect = lower value
# [7] = locus YBR136W, strain MEC1, stronger effect = lower value
# [8] = locus YBR160W, strain CDC28, stronger effect = lower value
# [9] = locus YDL017W, strain CDC7, stronger effect = lower value
# [10] = locus YDL028C, strain MPS1, stronger effect = lower value
# [11] = locus YDL101C, strain DUN1, stronger effect = lower value
# [12] = locus YDL108W, strain KIN28, stronger effect = lower value
# [13] = locus YDL132W, strain cdc53, stronger effect = lower value
# [14] = locus YDL214C, strain PRR2, stronger effect = lower value
# [15] = locus YDR052C, strain DBF4, stronger effect = lower value
# [16] = locus YDR054C, strain cdc34, stronger effect = lower value
# [17] = locus YDR226W, strain ADK1, stronger effect = lower value
# [18] = locus YDR477W, strain SNF1, stronger effect = lower value
# [19] = locus YER123W, strain YCK3, stronger effect = lower value
# [20] = locus YER133W, strain GLC7, stronger effect = lower value
# [21] = locus YFL009W, strain cdc4, stronger effect = lower value
# [22] = locus YFL029C, strain CAK1, stronger effect = lower value
# [23] = locus YFR003C, strain YPI1, stronger effect = lower value
# [24] = locus YFR019W, strain FAB1, stronger effect = lower value
# [25] = locus YFR028C, strain CDC14, stronger effect = lower value
# [26] = locus YGR040W, strain KSS1, stronger effect = lower value
# [27] = locus YGR052W, strain FMP48, stronger effect = lower value
# [28] = locus YGR092W, strain DBF2, stronger effect = lower value
# [29] = locus YHR030C, strain SLT2, stronger effect = lower value
# [30] = locus YHR079C, strain IRE1, stronger effect = lower value
# [31] = locus YHR082C, strain KSP1, stronger effect = lower value
# [32] = locus YHR205W, strain SCH9, stronger effect = lower value
# [33] = locus YIL147C, strain SLN1, stronger effect = lower value
# [34] = locus YJL095W, strain BCK1, stronger effect = lower value
# [35] = locus YJL128C, strain PBS2, stronger effect = lower value
# [36] = locus YJL157C, strain FAR1, stronger effect = lower value
# [37] = locus YJR016C, strain ILV3, stronger effect = lower value
# [38] = locus YJR066W, strain TOR1 (second series), stronger effect = lower value
# [39] = locus YJR066W, strain TOR1, stronger effect = lower value
# [40] = locus YKL048C, strain ELM1, stronger effect = lower value
# [41] = locus YKL067W, strain YNK1, stronger effect = lower value
# [42] = locus YKL101W, strain HSL1, stronger effect = lower value
# [43] = locus YKL193C, strain SDS22, stronger effect = lower value
# [44] = locus YKL203C, strain TOR2, stronger effect = lower value
# [45] = locus YLR113W, strain HOG1, stronger effect = lower value
# [46] = locus YLR133W, strain CKI1, stronger effect = lower value
# [47] = locus YLR403W, strain SFP1, stronger effect = lower value
# [48] = locus YML070W, strain DAK1, stronger effect = lower value
# [49] = locus YMR001C, strain CDC5, stronger effect = lower value
# [50] = locus YMR205C, strain PFK2 (second series), stronger effect = lower value
# [51] = locus YMR277W, strain FCP1, stronger effect = lower value
# [52] = locus YNL006W, strain LST8, stronger effect = lower value
# [53] = locus YNL020C, strain ARK1, stronger effect = lower value
# [54] = locus YNL161W, strain CBK1, stronger effect = lower value
# [55] = locus YNL183C, strain NPR1, stronger effect = lower value
# [56] = locus YNL207W, strain RIO2, stronger effect = lower value
# [57] = locus YNL222W, strain SSU72, stronger effect = lower value
# [58] = locus YNL307C, strain MCK1 (second series), stronger effect = lower value
# [59] = locus YOL078W, strain AVO1, stronger effect = lower value
# [60] = locus YOL136C, strain PFK27, stronger effect = lower value
# [61] = locus YOR061W, strain CKA2, stronger effect = lower value
# [62] = locus YOR119C, strain RIO1, stronger effect = lower value
# [63] = locus YOR231W, strain MKK1, stronger effect = lower value
# [64] = locus YOR329C, strain SCD5, stronger effect = lower value
# [65] = locus YPL031C, strain PHO85, stronger effect = lower value
# [66] = locus YPL153C, strain RAD53, stronger effect = lower value
# [67] = locus YPL204W, strain HRR25, stronger effect = lower value
# [68] = locus YPL209C, strain IPL1, stronger effect = lower value
# [69] = locus YPL256C, strain CLN2, stronger effect = lower value
# [70] = locus YPR025C, strain CCL1, stronger effect = lower value
# [71] = locus YPR106W, strain ISR1, stronger effect = lower value
# [72] = locus YPR111W, strain DBF20, stronger effect = lower value
# [73] = strain NNK1, stronger effect = lower value
# [74] = strain TSCII, stronger effect = lower value
structure (smiles),measurement,setting,value
CCNC(=O)[C@H]1O[C@@H](n2cnc3c(N)ncnc32)C(O)[C@H]1O (stereo partly specified),normalized growth,[1],1
same,normalized growth,"locus YAL040C, strain CLN3, stronger effect = lower value",1.02
same,normalized growth,"locus YCL061C, strain MRC1 (second series), stronger effect = lower value",1
same,normalized growth,[2],1
same,normalized growth,"locus YDR363W, strain ESC2, stronger effect = lower value",1.03
same,normalized growth,"locus YER002W, strain NOP16, stronger effect = lower value",1.01
same,normalized growth,[3],1
same,normalized growth,"locus YNL175C, strain NOP13, stronger effect = lower value",1
same,normalized growth,"locus YNL197C, strain WHI3, stronger effect = lower value",1.01
same,normalized growth,"locus YNL224C, strain SQS1, stronger effect = lower value",0.992
same,normalized growth,"locus YOR083W, strain WHI5 (second series), stronger effect = lower value",1.04
Cc1ccc(NS(=O)(=O)c2ccc(-c3csc(C)n3)s2)c(C)c1,normalized growth,[4],0.977
same,normalized growth,[5],0.984
same,normalized growth,[6],0.979
same,normalized growth,[7],0.981
same,normalized growth,[8],0.983
same,normalized growth,[9],0.984
same,normalized growth,[10],0.98
same,normalized growth,[11],0.993
same,normalized growth,[12],0.972
same,normalized growth,[13],0.989
same,normalized growth,[14],0.904
same,normalized growth,[15],0.986
same,normalized growth,[16],0.975
same,normalized growth,[17],0.986
same,normalized growth,[18],0.885
same,normalized growth,[19],0.888
same,normalized growth,[20],0.883
same,normalized growth,[21],0.976
same,normalized growth,[22],0.979
same,normalized growth,[23],0.98
same,normalized growth,[24],0.934
same,normalized growth,[25],0.981
same,normalized growth,[26],0.895
same,normalized growth,[27],0.928
same,normalized growth,[28],0.913
same,normalized growth,[29],0.647 (active)
same,normalized growth,[30],0.883
same,normalized growth,[31],0.976
same,normalized growth,[32],0.977
same,normalized growth,[33],0.982
same,normalized growth,[34],0.859
same,normalized growth,[35],0.943
same,normalized growth,[36],0.931
same,normalized growth,[37],0.983
same,normalized growth,[38],0.826
same,normalized growth,[39],0.936
same,normalized growth,[40],0.957
same,normalized growth,[41],0.898
same,normalized growth,[42],0.894
same,normalized growth,[43],0.985
same,normalized growth,[44],0.92
same,normalized growth,[45],0.676 (active)
same,normalized growth,[46],0.902
same,normalized growth,[47],0.912
same,normalized growth,[48],0.856
same,normalized growth,[49],0.977
same,normalized growth,[50],0.915
same,normalized growth,[51],0.98
same,normalized growth,[52],0.978
same,normalized growth,[53],0.898
same,normalized growth,[54],0.982
same,normalized growth,[55],0.893
same,normalized growth,[56],0.975
same,normalized growth,[57],0.986
same,normalized growth,[58],0.887
same,normalized growth,[59],0.983
same,normalized growth,[60],0.915
same,normalized growth,[61],0.84
same,normalized growth,[62],0.93
same,normalized growth,[63],0.806
same,normalized growth,[64],0.98
same,normalized growth,[65],0.892
same,normalized growth,[66],0.937
same,normalized growth,[67],0.881
same,normalized growth,[68],0.982
same,normalized growth,[69],0.715 (active)
same,normalized growth,[70],0.981
same,normalized growth,[71],0.988
same,normalized growth,[72],0.962
same,normalized growth,[73],0.974
same,normalized growth,[74],0.975
Cc1nc(-c2ccc(S(=O)(=O)N3CCN(c4ncnc5scc(-c6ccccc6)c45)CC3)s2)cs1,normalized growth,[1],1.02
same,normalized growth,"locus YBR229C, strain ROT2, stronger effect = lower value",1
same,normalized growth,"locus YCL061C, strain MRC1, stronger effect = lower value",1.01
same,normalized growth,[11],1
same,normalized growth,[2],0.936
same,normalized growth,"locus YEL061C, strain CIN8, stronger effect = lower value",0.995
same,normalized growth,"locus YGR078C, strain PAC10, stronger effect = lower value",1.01
same,normalized growth,[29],1.04
same,normalized growth,"locus YHR087W, strain rtc3, stronger effect = lower value",1.02
same,normalized growth,"locus YJL187C, strain SWE1, stronger effect = lower value",1.02
same,normalized growth,"locus YJR043C, strain POL32, stronger effect = lower value",1.01
same,normalized growth,[3],1.02
same,normalized growth,"locus YLR039C, strain RIC1, stronger effect = lower value",1.03
same,normalized growth,"locus YLR058C, strain SHM2 (second series), stronger effect = lower value",1.01
same,normalized growth,"locus YLR085C, strain ARP6, stronger effect = lower value",1.05
same,normalized growth,"locus YLR262C, strain YPT6, stronger effect = lower value",1.02
same,normalized growth,"locus YML094W, strain GIM5, stronger effect = lower value",1.02
same,normalized growth,"locus YMR219W, strain ESC1, stronger effect = lower value",1.01
same,normalized growth,"locus YMR263W, strain SAP30, stronger effect = lower value",1.03
same,normalized growth,"locus YMR307W, strain GAS1, stronger effect = lower value",0.952
same,normalized growth,"locus YNL153C, strain GIM3, stronger effect = lower value",1
same,normalized growth,"locus YNL298W, strain CLA4 (second series), stronger effect = lower value",1.03
same,normalized growth,"locus YNL322C, strain KRE1, stronger effect = lower value",1.01
same,normalized growth,"locus YNR030W, strain Alg12, stronger effect = lower value",1.01
same,normalized growth,"locus YOL006C, strain TOP1, stronger effect = lower value",0.997
same,normalized growth,"locus YPL055C, strain LGE1, stronger effect = lower value",0.897
same,normalized growth,"locus YPL241C, strain CIN2, stronger effect = lower value",1.05
same,normalized growth,"locus YPR135W, strain CTF4, stronger effect = lower value",0.993
Cc1nc(-c2ccc(S(=O)(=O)Nc3ccc(Br)cc3Cl)s2)cs1,normalized growth,[4],0.936
same,normalized growth,[5],0.946
same,normalized growth,[6],0.953
same,normalized growth,[7],0.942
same,normalized growth,[8],0.959
same,normalized growth,[9],0.942
same,normalized growth,[10],0.957
same,normalized growth,[11],0.956
same,normalized growth,[12],0.961
same,normalized growth,[13],0.951
same,normalized growth,[14],0.888
same,normalized growth,[15],0.941
same,normalized growth,[16],0.928
same,normalized growth,[17],0.943
same,normalized growth,[18],0.858
same,normalized growth,[19],0.904
same,normalized growth,[20],0.867
same,normalized growth,[21],0.957
same,normalized growth,[22],0.953
same,normalized growth,[23],0.949
same,normalized growth,[24],0.923
same,normalized growth,[25],0.952
same,normalized growth,[26],0.868
same,normalized growth,[27],0.866
same,normalized growth,[28],0.877
same,normalized growth,[29],0.575 (active)
same,normalized growth,[30],0.778
same,normalized growth,[31],0.943
same,normalized growth,[32],0.944
same,normalized growth,[33],0.957
same,normalized growth,[34],0.84
same,normalized growth,[35],0.89
same,normalized growth,[36],0.893
same,normalized growth,[37],0.94
same,normalized growth,[38],0.882
same,normalized growth,[39],0.93
same,normalized growth,[40],0.919
same,normalized growth,[41],0.883
same,normalized growth,[42],0.864
same,normalized growth,[43],0.942
same,normalized growth,[44],0.893
same,normalized growth,[45],0.635 (active)
same,normalized growth,[46],0.888
same,normalized growth,[47],0.863
same,normalized growth,[48],0.856
same,normalized growth,[49],0.946
same,normalized growth,[50],0.907
same,normalized growth,[51],0.94
same,normalized growth,[52],0.937
same,normalized growth,[53],0.884
same,normalized growth,[54],0.946
same,normalized growth,[55],0.901
same,normalized growth,[56],0.925
same,normalized growth,[57],0.952
same,normalized growth,[58],0.891
same,normalized growth,[59],0.952
same,normalized growth,[60],0.852
same,normalized growth,[61],0.859
same,normalized growth,[62],0.938
same,normalized growth,[63],0.79
same,normalized growth,[64],0.946
same,normalized growth,[65],0.862
same,normalized growth,[66],0.893
same,normalized growth,[67],0.846
same,normalized growth,[68],0.942
same,normalized growth,[69],0.672 (active)
same,normalized growth,[70],0.953
same,normalized growth,[71],0.943
same,normalized growth,[72],0.926
same,normalized growth,[73],0.926
same,normalized growth,[74],0.937
